Counter-ions that a name gives are not always drawn. ± gives the standard deviation of the averaged measurements.
The compounds below were run on E. coli TESEC Alr+ wild-type control (assay: growth (OD600 after 10 h); higher = more growth (less inhibition)). Settings: compound 0.1 mM; raw OD600 reference: median of DMSO wells 0.241, cell-free background 0.041.
Procedure: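 TESEC Mtb Alr E. coli, or the Alr+ wild-type control, in 384-well plates with Prestwick library compounds at 0.1 mM and 1% DMSO, across arabinose induction levels of 1E3 to 1E7 nM. Growth is read as OD600 after 10 h at 37 °C in triplicate biological replicates.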

Compound	growth
COc1cc(C(=O)NS(=O)(=O)c2ccccc2C)ccc1Cc1cn(C)c2ccc(NC(=O)OC3CCCC3)cc12 [Zafirlukast]	0.125 ± 0.0034
NNc1nncc2ccccc12 [Hydralazine hydrochloride]	0.142 ± 0.0062
Nc1c2c(nc3ccccc13)CCCC2O (racemic) [Hydroxytacrine maleate (R,S)]	0.227 ± 0.0038
CCN(CC)CCOC(=O)C1(C2CCCCC2)CCCCC1 [Dicyclomine hydrochloride]	0.137 ± 0.0054
O=C(Oc1cccc2cccnc12)c1ccccc1 [Benzoxiquine]	0.222 ± 0.0051
O=C1CC2(CCCC2)CC(=O)N1CCCCN1CCN(c2ncccn2)CC1 [Buspirone hydrochloride]	0.2005 ± 0.002
CCN(CC)C(=O)C1(c2ccccc2)CC1CN (stereo not drawn) [Milnacipran hydrochloride]	0.233 ± 0.011
CCN(CC)CC#CCOC(=O)C(O)(c1ccccc1)C1CCCCC1 (stereo not drawn) [Oxybutynin chloride]	0.148 ± 0.0035
C[C@]12C=CC(=O)C=C1CC[C@H]1[C@@H]3C[C@@H](O)[C@](O)(C(=O)CO)[C@@]3(C)C[C@H](O)[C@@]12F [Triamcinolone]	0.222 ± 0.0077
O=C(CCCCC(=O)Nc1c(I)cc(I)c(C(=O)O)c1I)Nc1c(I)cc(I)c(C(=O)O)c1I [Iodipamide]	0.249 ± 0.012
CCN(CCO)CCCC(C)Nc1ccnc2cc(Cl)ccc12 (stereo not drawn) [Hydroxychloroquine sulfate]	0.228 ± 0.0034
Cc1ccsc1/C=C/C1=NCCCN1C [Morantel tartrate]	0.248 ± 0.0087
Cc1noc(NS(=O)(=O)c2ccc(N)cc2)c1C [Sulfisoxazole]	0.248 ± 0.0068

Source: the supplement of paper PMC9262897, “Low-cost anti-mycobacterial drug discovery using engineered E. coli” (Nature Communications, 2022)
